# Results filed as inconclusive are left out. Unmarked numbers belong to inactive results. Active and inactive are the calls of the source. The call rests on the fitted dose curve; in most records, active means well fitted cell-killing curve with a large enough effect; inconclusive means small, poorly fitted or top-dose-only effect; inactive means flat fitted curve, though single readings scatter.
# Assay: Cell Viability - LYMP2-008 (AID 980); further: nearly all actives have a fitted effect of over 60% in size
# Settings: LYMP2-008 lymphoblastoid cell viability, qHTS; series mostly up to 92.2 µM; activity change, negative = cytotoxicity: at the top concentration
# Source text: NIH Chemical Genomics Center [NCGC]
# NIH Molecular Libraries Screening Centers Network [MLSCN]
# National Institutes of Environmental Health Sciences [NIEHS]
# National Toxicology Program [NTP]
# We have developed a 1536-well cell-based assay for quantitative high throughput screening (qHTS) against a number of cell lines to determine in vitro cytotoxicity of small molecules. This particular assay uses a human lymphoblastoid cell line (LYMP2-008) purchased from Coriell Institute for Medical Research.
# NCGC Assay Protocol Summary:
# The CellTiter-Glo luminescent cell viability assay (Promega) is a homogeneous method to measure the number of viable cells in culture. The end point readout of this assay is based on quantitation of intracellular ATP, an indicator of metabolic activity, using the luciferase reaction. Luciferase catalyzes the oxidation of beetle Luciferin to oxyluciferin and light in the presence of ATP. The luminescent signal is proportional to amount of ATP present.
# Using the CellTiter-Glo luminescent cell viability assay, the amount of cellular ATP was measured in the lymphoblastoid cell line with complete culture medium following compound treatment for 24 hours. The assay was performed in opaque white Kalypsys 1536-well plates. In the screen, tetraoctylammonium bromide was used as positive control. Library compounds were measured for their ability to cause acute toxicity in the cell line, as reflected by a decrease in intracellular ATP levels, in a concentration-dependent manner. […] AC50 values were determined from concentration-response data modeled with the standard Hill equation.
# qHTS protocol for CellTiter Glo lymphoblastoid cellular assay
# [Step] [Parameter] [Value] [Description]
# 1. Reagent; 5 uL; 2500 lymphoblastoid cells/well
# 2. Time; 5 hr; 37 C incubation
# 4. Controls; 23 nL; Tetraoctylammonium bromide 6.4pM to 92 uM
# 5. Time; 24 hr; 37 C incubation
# 6. Reagent; 5 uL; CellTiter Glo reagent
# 7. Time; 30 min; Room Temperature
# 8. Detection; Luminescence; Viewlux plate reader
# Keywords: cell viability, cytotoxicity, lymphoblastoid cell line, luminescence, NTPHTS, NTPHTS_NCGC, NIEHS, DSSTox, MLSMR, MLSCN, NIH Roadmap, qHTS, NCGC
# On the % scale 0 is the no-effect control and ±100 the full control effect; potency means the concentration at half of the fitted maximal effect.
Compound,"activity change, negative = cytotoxicity [%]",Potency
CC1=C2[C@@H]([C@H](C)CC[C@H]2/C=C(\C)C(=O)O)[C@H](O)C1,-8.49,
O=S(=O)(O)O,,inactive
CC(C)(C)NC(=O)[C@@H]1C[C@@H]2CCCC[C@@H]2CN1C[C@@H](O)[C@H](Cc1ccccc1)NC(=O)[C@H](CC(N)=O)NC(=O)c1ccc2ccccc2n1,,50.1 µM (active)
CCOc1ccc2c(c1)C(C)=CC(C)(C)N2,-3.86,
O=C(O)CCC(=O)C(=O)O,-0.694,
CC(O)CO (stereo not given),,inactive
Cc1ccccc1,,inactive
O=CCCCC=O,,25.1 µM (active)
CCCCCCCC/C=C\CCCCCCCC(=O)O,7.38,
IC(I)I,-2.39,
CC(C)=O,0.489,
CCCCC/C=C\C/C=C\CCCCCCCC(=O)O,-19.2,
Nc1ccn([C@H]2CS[C@@H](CO)O2)c(=O)n1,-1.97,
CCOC(C)=O,2.44,
CCCCCCCC(=O)O,,inactive
